For assay [1], the target named is human Neurokinin, NK2 Receptor, TACR2 (gene 6865) (UniProt P21452). Put plainly: NVS_GPCR_hNK2: NovaScreen (NVS) G Protein-Coupled Receptor Assay for human Neurokinin, NK2 Receptor (AID 2283278).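 Also: actives reduce bound radioligand signal relative to DMSO baseline.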 In a few lines: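 Test chemicals displace a radioligand from receptor prepared from CHO cells in a cell-free format, read after 4 hours by scintillation counting on filters. Screening starts at 25 uM in duplicate, and active chemicals then go to concentration series.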
Chain of human Neurokinin, NK2 Receptor, TACR2 (gene 6865) (P21452 whole entry, looked up): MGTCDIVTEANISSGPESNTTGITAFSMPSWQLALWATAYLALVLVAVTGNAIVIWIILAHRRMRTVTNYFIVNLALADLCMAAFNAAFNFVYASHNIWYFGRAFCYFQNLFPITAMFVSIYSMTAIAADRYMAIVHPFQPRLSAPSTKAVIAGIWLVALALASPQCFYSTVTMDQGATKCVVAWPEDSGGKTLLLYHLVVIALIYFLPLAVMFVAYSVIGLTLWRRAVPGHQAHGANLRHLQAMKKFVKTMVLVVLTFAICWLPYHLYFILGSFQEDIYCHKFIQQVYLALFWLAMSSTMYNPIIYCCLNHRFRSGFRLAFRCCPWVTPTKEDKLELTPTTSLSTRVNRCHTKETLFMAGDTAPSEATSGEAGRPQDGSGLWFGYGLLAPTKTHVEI

In assay [2] the target is human Endothelin Receptor Type A (ETA), EDNRA (gene 1909) (UniProt P25101). Put plainly: NVS_GPCR_hETA: NovaScreen (NVS) G Protein-Coupled Receptor Assay for human Endothelin Receptor Type A (ETA) (AID 2283265). In a few lines: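 Binding of radioligand to membrane protein extracted from SH-SY5Y cells was read by filtration and scintillation after 3 h. Compounds were screened at 25 uM in duplicate, with hits followed up in singleton concentration series to 50 uM.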
Chain of human Endothelin Receptor Type A (ETA), EDNRA (gene 1909) (P25101 whole entry, looked up): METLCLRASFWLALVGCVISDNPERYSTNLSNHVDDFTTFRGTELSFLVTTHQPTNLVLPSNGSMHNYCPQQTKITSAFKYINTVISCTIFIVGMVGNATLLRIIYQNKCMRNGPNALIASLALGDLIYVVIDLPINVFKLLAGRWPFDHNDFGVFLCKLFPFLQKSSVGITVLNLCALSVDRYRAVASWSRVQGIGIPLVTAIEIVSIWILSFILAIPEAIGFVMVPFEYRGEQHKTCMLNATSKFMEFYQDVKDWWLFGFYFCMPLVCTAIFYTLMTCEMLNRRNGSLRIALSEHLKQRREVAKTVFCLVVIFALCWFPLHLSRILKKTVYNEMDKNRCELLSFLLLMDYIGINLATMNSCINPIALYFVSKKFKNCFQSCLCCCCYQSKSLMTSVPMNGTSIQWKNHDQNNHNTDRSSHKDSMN

In assay [3] the target is human Histamine 1 Receptor (H1), HRH1 (gene 3269) (UniProt P35367). Put plainly: NVS_GPCR_hH1: NovaScreen (NVS) G Protein-Coupled Receptor Assay for human Histamine 1 Receptor (H1) (AID 2283268). An outline of the steps:
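Filter-based scintillation detection of radioligand binding to human H1, 1 h incubation; chemicals screened in duplicate at 25 uM, then concentration-response; signal loss relative to DMSO taken as activity.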

In assay [4] the target is human Adrenergic, Beta 3 Receptor (Adrb3), ADRB3 (gene 155) (UniProt P13945). Put plainly: NVS_GPCR_hAdrb3: NovaScreen (NVS) G Protein-Coupled Receptor Assay for human Adrenergic, Beta 3 Receptor (Adrb3) (AID 2283262). An outline of the steps:
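A cell-free filter binding assay read by scintillation counting, with displacement of a specific radioligand measured after 1 hour. The receptor source was SK-N-MC extracts (cells pretreated with isoproterenol and 8-bromo-cAMP). Compounds were first tested at 25 uM in duplicate and then in concentration series.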

Assay [5] addresses human Dopamine Receptor D4.4 (DRD4.4), DRD4 (gene 1815) (UniProt P21917). Put plainly: NVS_GPCR_hDRD4.4: NovaScreen (NVS) G Protein-Coupled Receptor Assay for human Dopamine Receptor D4.4 (DRD4.4) (AID 2283264). An outline of the steps: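 Filter-binding assay with a tritiated or iodinated ligand, cell-free receptor prepared from CHO, 1 hour. Loss of bound radioactivity versus DMSO; single 25 uM duplicate screen, then concentration-response for actives.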

For assay [6], the target named is human Dopamine Receptor D2 (DRD2), DRD2 (gene 1813) (UniProt P14416). Put plainly: NVS_GPCR_hDRD2s: NovaScreen (NVS) G Protein-Coupled Receptor Assay for human Dopamine Receptor D2 (DRD2) (AID 2283266). An outline of the steps: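 Test compound (25 uM, duplicate in the primary screen; concentration series at follow-up) competed with radioligand for human DRD2 in CHO-derived membrane protein. Filter-based scintillation counting was done 1.5 hours after dosing, with loss of signal analysed against DMSO.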

Assay [7] has as its target D(1A) dopamine receptor (Homo sapiens) (UniProt P21728). Put plainly: NVS_GPCR_hDRD1: NovaScreen (NVS) G Protein-Coupled Receptor Assay for human Dopamine Receptor D1 (DRD1) (AID 2283269). An outline of the steps: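 Extracted HEK293 DRD1 is incubated 1 h with compound and a tritiated or iodinated radioligand, then filtered and counted. Screening runs 25 uM in duplicate with on-plate positive and negative controls.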

Assay [8] has as its target Muscarinic acetylcholine receptor M1 (Homo sapiens) (UniProt P11229). Put plainly: NVS_GPCR_hM1: NovaScreen (NVS) G Protein-Coupled Receptor Assay for human Muscarinic, M1 Receptor (AID 2283270). An outline of the steps:
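Actives from a duplicate 25 uM single-point screen were retested in concentration series. Binding measured as displacement of a radioligand from CHO-derived receptor preparation, 1 h incubation, filtration and scintillation counting, analysed as signal loss against DMSO.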

The target of assay [9] is Muscarinic acetylcholine receptor M3 (Homo sapiens) (UniProt P20309). Put plainly: NVS_GPCR_hM3: NovaScreen (NVS) G Protein-Coupled Receptor Assay for human Muscarinic, M3 Receptor (AID 2283272). In a few lines:
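Radioligand displacement binding on human M3 receptor in CHO-derived membranes, 1 h incubation, filter-based scintillation counting. Primary screen in duplicate at 25 uM; actives followed up in concentration series; loss of signal versus DMSO.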

The target of assay [10] is Muscarinic acetylcholine receptor M2 (Homo sapiens) (UniProt P08172). Put plainly: NVS_GPCR_hM2: NovaScreen (NVS) G Protein-Coupled Receptor Assay for human Muscarinic, M2 Receptor (AID 2283273). An outline of the steps: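 Radioligand competition binding, cell-free, receptor from CHO; 1 h incubation; scintillation detection. Primary testing at 25 uM in duplicate.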
Chain of Muscarinic acetylcholine receptor M2 (Homo sapiens) (P08172 whole entry, looked up): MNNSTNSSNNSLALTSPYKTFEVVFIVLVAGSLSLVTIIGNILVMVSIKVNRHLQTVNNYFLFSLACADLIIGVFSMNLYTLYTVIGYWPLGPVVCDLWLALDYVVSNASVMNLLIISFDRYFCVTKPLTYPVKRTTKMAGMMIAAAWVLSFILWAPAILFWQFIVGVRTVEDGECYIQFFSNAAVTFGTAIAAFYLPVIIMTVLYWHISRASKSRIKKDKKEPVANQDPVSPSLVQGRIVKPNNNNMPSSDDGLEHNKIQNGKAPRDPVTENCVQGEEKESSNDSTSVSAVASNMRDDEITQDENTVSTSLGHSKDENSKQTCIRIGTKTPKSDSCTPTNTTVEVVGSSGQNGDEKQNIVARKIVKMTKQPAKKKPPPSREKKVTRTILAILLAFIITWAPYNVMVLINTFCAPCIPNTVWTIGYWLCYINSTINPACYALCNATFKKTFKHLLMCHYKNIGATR
In assay [11] the target is Muscarinic acetylcholine receptor M5 (Homo sapiens) (UniProt P08912). Put plainly: NVS_GPCR_hM5: NovaScreen (NVS) G Protein-Coupled Receptor Assay for human Muscarinic, M5 Receptor (AID 2283275). In a few lines: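 Chemicals passing a primary duplicate screen at 25 uM were run as singleton concentration series, maximum 50 uM. Displacement of a specific radioligand from CHO-extracted receptor was read by filter scintillation after 1 h, relative to DMSO.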
Chain of Muscarinic acetylcholine receptor M5 (Homo sapiens) (P08912 whole entry, looked up): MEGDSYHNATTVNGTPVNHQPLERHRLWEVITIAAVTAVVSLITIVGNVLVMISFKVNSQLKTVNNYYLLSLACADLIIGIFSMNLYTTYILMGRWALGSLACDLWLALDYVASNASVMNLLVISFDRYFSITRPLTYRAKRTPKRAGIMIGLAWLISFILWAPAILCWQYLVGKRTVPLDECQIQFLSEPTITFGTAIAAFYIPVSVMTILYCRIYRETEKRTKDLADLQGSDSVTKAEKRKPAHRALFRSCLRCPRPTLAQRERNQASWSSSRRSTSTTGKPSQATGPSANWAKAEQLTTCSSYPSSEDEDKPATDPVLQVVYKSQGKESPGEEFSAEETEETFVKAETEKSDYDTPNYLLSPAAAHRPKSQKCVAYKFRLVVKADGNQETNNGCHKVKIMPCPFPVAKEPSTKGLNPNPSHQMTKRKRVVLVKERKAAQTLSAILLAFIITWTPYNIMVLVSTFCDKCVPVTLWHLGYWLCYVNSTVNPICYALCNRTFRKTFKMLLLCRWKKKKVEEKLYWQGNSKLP

For assay [12], the target named is human Thromboxane A2 Receptor (TXA2), TBXA2R (gene 6915) (UniProt P21731). Put plainly: NVS_GPCR_hTXA2: NovaScreen (NVS) G Protein-Coupled Receptor Assay for human Thromboxane A2 Receptor (TXA2) (AID 2283282).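 Also: actives reduce bound radioligand signal relative to DMSO baseline.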 In a few lines: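 Filter scintillation counting of bound radioligand, human platelet protein, 1 h exposure. Single-concentration duplicates (25 uM) first, concentration-response follow-up for actives. Binding loss scored against DMSO baseline.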
Chain of human Thromboxane A2 Receptor (TXA2), TBXA2R (gene 6915) (P21731 whole entry, looked up): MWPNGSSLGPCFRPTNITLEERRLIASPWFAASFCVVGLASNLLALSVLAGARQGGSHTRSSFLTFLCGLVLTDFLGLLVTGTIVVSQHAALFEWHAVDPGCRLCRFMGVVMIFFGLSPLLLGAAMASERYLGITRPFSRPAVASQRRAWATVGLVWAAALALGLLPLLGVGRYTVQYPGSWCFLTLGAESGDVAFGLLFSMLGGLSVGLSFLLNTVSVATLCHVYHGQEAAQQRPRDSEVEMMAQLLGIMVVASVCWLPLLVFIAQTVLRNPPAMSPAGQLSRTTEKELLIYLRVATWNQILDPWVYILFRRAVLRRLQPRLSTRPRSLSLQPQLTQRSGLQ

Assay [13] deals with human Endothelin Receptor Type B (ETB), EDNRB (gene 1910) (UniProt P24530). Put plainly: NVS_GPCR_hETB: NovaScreen (NVS) G Protein-Coupled Receptor Assay for human Endothelin Receptor Type B (ETB) (AID 2283267). An outline of the steps:
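Filter-based scintillation readout of radioligand displacement, 4 h, using membranes from human astrocytoma cells. Actives from a 25 uM duplicate screen were retested in concentration-response (top 50 uM) relative to DMSO baseline.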

Assay [14] addresses human Leukotriene B4 Receptor 1 (LTB4-BLT1), LTB4R (gene 1241) (UniProt Q15722). Put plainly: NVS_GPCR_hLTB4_BLT1: NovaScreen (NVS) G Protein-Coupled Receptor Assay for human Leukotriene B4 Receptor 1 (LTB4-BLT1) (AID 2283271). An outline of the steps:
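Cell-free human neutrophil receptor preparation, 1 h exposure, radioligand binding read by filter scintillation counting. Single 25 uM duplicate screen, then concentration series topping at 50 uM; binding loss scored against DMSO baseline.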

Assay [15] deals with human Orphanin, Opioid Related Nociceptin Receptor 1 (ORL1), OPRL1 (gene 4987) (UniProt P41146). Put plainly: NVS_GPCR_hORL1: NovaScreen (NVS) G Protein-Coupled Receptor Assay for human Orphanin, Opioid Related Nociceptin Receptor 1 (ORL1) (AID 2283283). An outline of the steps: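 Cell-free binding using HEK293-derived receptor protein: radioligand displacement measured by filter scintillation 1 hour after dosing. Primary testing at 25 uM in duplicate, followed by singleton concentration series up to 50 uM; DMSO served as negative control.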

Results filed as inconclusive are left out. Active and inactive are the calls of the source. The calls were made as follows: active = hit-call score of the fitted dose curve at least 0.9, where 1 is the maximum; inconclusive = response in the unintended direction; inactive = score below 0.9.

Chain of Muscarinic acetylcholine receptor M3 (Homo sapiens) (P20309 whole entry, looked up): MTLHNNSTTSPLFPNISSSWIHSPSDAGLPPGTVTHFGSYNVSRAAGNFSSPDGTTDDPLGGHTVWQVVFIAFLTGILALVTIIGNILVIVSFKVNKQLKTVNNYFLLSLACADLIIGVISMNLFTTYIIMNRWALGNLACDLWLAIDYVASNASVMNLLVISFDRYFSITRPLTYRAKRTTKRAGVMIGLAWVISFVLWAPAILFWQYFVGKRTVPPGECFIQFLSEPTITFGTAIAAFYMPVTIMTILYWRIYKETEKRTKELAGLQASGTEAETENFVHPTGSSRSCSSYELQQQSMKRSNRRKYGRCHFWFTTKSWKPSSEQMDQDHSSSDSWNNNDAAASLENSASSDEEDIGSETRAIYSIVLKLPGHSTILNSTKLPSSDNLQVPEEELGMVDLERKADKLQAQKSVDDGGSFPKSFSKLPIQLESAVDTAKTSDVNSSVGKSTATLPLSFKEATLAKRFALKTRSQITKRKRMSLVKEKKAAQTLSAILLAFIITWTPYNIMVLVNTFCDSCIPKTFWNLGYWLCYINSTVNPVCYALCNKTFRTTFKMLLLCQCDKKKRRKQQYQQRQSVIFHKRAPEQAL
Chain of human Adrenergic, Beta 3 Receptor (Adrb3), ADRB3 (gene 155) (P13945 whole entry, looked up): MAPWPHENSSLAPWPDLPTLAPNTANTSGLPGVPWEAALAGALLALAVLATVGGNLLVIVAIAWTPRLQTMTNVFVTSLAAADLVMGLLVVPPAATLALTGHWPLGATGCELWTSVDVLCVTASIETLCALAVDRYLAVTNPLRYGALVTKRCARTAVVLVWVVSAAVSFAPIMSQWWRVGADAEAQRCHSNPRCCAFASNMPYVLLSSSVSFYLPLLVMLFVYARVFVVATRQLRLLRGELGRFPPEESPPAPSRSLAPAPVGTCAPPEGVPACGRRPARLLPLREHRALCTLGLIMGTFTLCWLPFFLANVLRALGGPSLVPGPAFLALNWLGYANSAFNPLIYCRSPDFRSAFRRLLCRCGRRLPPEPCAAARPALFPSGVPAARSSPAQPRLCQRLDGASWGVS
Chain of human Histamine 1 Receptor (H1), HRH1 (gene 3269) (P35367 whole entry, looked up): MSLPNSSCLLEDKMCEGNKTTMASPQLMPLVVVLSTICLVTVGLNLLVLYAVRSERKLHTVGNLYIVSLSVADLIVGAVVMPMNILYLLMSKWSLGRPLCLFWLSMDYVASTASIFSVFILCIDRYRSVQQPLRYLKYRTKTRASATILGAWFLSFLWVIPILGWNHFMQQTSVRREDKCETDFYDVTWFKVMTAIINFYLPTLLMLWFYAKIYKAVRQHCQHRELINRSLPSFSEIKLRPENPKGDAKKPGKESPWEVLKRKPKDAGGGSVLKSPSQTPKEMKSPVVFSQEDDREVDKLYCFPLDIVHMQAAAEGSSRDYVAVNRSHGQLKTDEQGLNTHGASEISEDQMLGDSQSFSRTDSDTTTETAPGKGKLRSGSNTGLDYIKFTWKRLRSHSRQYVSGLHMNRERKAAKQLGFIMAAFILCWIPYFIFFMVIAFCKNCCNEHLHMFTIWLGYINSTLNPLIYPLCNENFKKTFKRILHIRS
Chain of human Leukotriene B4 Receptor 1 (LTB4-BLT1), LTB4R (gene 1241) (Q15722 whole entry, looked up): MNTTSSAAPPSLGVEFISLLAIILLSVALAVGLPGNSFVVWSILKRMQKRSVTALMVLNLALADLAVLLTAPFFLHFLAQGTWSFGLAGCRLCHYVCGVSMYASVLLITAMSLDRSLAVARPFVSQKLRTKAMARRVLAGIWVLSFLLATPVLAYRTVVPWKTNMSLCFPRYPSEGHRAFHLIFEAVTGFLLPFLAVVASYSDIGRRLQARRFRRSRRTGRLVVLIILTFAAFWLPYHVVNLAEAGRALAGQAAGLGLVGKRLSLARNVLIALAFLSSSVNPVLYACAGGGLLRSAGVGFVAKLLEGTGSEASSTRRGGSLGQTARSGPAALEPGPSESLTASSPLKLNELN
Chain of human Dopamine Receptor D4.4 (DRD4.4), DRD4 (gene 1815) (P21917 whole entry, looked up): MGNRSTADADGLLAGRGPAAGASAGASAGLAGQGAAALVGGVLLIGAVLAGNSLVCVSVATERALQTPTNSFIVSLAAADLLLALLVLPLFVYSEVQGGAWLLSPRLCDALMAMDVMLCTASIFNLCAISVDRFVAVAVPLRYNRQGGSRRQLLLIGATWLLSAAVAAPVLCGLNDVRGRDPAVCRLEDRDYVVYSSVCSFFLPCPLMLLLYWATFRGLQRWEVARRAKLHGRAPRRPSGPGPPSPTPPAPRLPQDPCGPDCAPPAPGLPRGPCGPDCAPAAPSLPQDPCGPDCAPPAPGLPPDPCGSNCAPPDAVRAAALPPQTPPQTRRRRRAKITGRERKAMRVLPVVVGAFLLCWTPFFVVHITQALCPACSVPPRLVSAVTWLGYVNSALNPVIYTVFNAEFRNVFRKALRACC
Chain of human Endothelin Receptor Type B (ETB), EDNRB (gene 1910) (P24530 whole entry, looked up): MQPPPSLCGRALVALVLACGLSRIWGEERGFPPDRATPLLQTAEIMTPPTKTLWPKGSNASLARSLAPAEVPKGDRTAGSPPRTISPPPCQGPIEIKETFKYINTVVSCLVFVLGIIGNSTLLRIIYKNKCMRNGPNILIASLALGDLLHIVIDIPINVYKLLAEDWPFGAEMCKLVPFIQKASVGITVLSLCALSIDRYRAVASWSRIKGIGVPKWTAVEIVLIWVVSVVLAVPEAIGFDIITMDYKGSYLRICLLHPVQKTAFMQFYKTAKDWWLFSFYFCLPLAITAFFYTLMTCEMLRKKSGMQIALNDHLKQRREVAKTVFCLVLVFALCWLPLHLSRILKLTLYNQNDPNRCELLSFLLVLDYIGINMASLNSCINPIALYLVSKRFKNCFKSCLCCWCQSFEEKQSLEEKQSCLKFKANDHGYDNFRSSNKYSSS

For the compound `O=C(O)c1cccc(N(Cc2cccnc2)c2ccc(OC(F)F)c(OC(F)F)c2)c1`, the result in assay [1] was inactive.

As for `CC[C@H](C)C(=O)O[C@H]1C[C@@H](C)C=C2C=C[C@H](C)[C@H](CC[C@@H]3C[C@@H](O)CC(=O)O3)[C@H]21`, the call in [2] was inactive.

For the compound `Cn1c(=O)cc(Oc2ccc(F)cc2F)c2cnc(NCC(C)(C)O)nc21`, the AC50 (in general, the concentration giving half of the maximal activity seen) in [3] was 6.95 µM (active). Also, the compound was called inactive in [1].

For the compound `CCOC(=O)c1ccc(C2CCC(NC[C@H](O)COc3ccc(O)c(NS(C)(=O)=O)c3)CC2)cc1` (stereo partly drawn), the AC50 in assay [4] was 7.77 µM (active); in [5], 11.3 µM (active); in [6], 0.0174 µM (active); in assay [3] it was 18.6 µM (active); in [7] it was 21.9 µM (active); in [8], 12.7 µM (active). Besides, the AC50 was 18 µM (active) in assay [9], 4.31 µM (active) in [10], 3.42 µM (active) in assay [11] and 5.98 µM (active) in assay [1].

As for `CC/C(=C\C(=N/O)C(N)=O)C(C)[N+](=O)[O-]` (stereo not drawn), the call in assay [4] and in assay [1] was inactive.

Turning to `O=C1CCCCCN1`, in [2], the compound was classed as inactive.

`COc1ccc2sc(C(=O)Nc3nnn[nH]3)c(OC(C)C)c2c1`: in assay [12], the AC50 is 0.187 µM (active).

On to `O=C(CCCCCCCCc1cccnc1)N1CCC(C=C(c2ccccc2)c2ccccc2)CC1`, for which the outcome in assay [13] and in [9] was inactive.

Consider `CCN(C(=O)c1cc(C)cc(OC[C@H](C)Nc2ccncc2)c1)C(C)C`, for which the AC50 in assay [14] was 5.9 µM (active); in assay [9] it was 16.9 µM (active); in [10], 10.6 µM (active).

Turning to `COCCOc1cc2cc(C(=O)NC3CCN(C(C)C)CC3)n(CC(=O)Nc3ccc(Cl)cn3)c2cn1`, the call in assay [11] and in assay [1] was inactive.

On to `On1ccccc1=S`, for which the results for the AC50 in assay [1] and in assay [15] were 8.14 µM (active) and 4.73 µM (active), respectively.

With `O=C(O)c1cc(N=Nc2ccc(S(=O)(=O)Nc3ccccn3)cc2)ccc1O`, the concentration at half-maximal activity (AC50) in [12] is 9.98 µM (active).

These data come from PubChem BioAssay (EPA / NIEHS).
